According to the supplement of paper PMC10121225:
Structures can show the parent of a compound that is named as a salt.

system: hN + hpA co-culture (H1 iNGN2 human neurons + human primary astrocytes); test: presynaptic density (SYNAPSIN1 puncta per MAP2 neurite area), Z-score vs DMSO controls; higher = more presynaptic puncta (synapse-promoting); details: 3 µM; 72 h
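Note: immunostained co-cultures imaged by high-content microscopy, Z-score per plate against mean and SD of 0.1% DMSO wells, compounds added on differentiation day 18, analysed day 21.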

Row | Structure (SMILES) | presynaptic density (Z-score)
1 | N#CC1(c2ccc(NC(=O)c3cccnc3NCc3ccncc3)cc2)CCCC1 [Apatinib] | -1.31
2 | Cc1noc(-c2ccc(CSCCC(=O)O)cc2)c1NC(=O)OC(C)c1ccccc1Cl (stereo not drawn) | 0.975
3 | Cc1cnc(NC(=O)Nc2cc(Br)c(C)cc2OC[C@@H]2CNCCO2)cn1 | -0.602
4 | COc1cccc(C=NCCN=Cc2cccc(OC)c2[O-])c1[O-].[Cl-].[Mn+3] | -0.63
5 | COc1ccc(CC(C)NCC(O)c2ccc(O)c(NC=O)c2)cc1 (stereo not drawn) | 0.254
6 | Cn1c(N2CCCCS2(=O)=O)nc(C(=O)NCc2ccc(F)cc2)c(O)c1=O | -1.68
7 | CN(C)CCc1c[nH]c2ccc(Cn3cncn3)cc12 | -0.227
8 | C[C@@H]1CN(CC(=O)Nc2ccc3c(c2)Cc2cccc(-c4cc(=O)cc(N5CCOCC5)o4)c2S3)C[C@H](C)O1 | -1.12
9 | c1ccc(CC2=NCCN2)cc1 [Tolazoline HCl] | -0.161
10 | Cc1[nH]c2ccccc2c1C1=C(NCCc2ccc(F)cc2)C(=O)N(C)C1=O | -0.562
11 | OCCOc1ccc(/C(=C(/CCCl)c2ccccc2)c2ccccc2)cc1 [Ospemifene] | -0.588
12 | Cc1ccc2c(=O)c3cccc(CC(=O)O)c3oc2c1C [DMXAA (Vadimezan)] | -1.15
13 | NC(=O)c1cccc(-c2cc(Nc3ccc(OC(F)(F)F)cc3)ncn2)c1 | -1.31
14 | CC(C)(C)NC(=O)[C@H]1CC[C@H]2[C@@H]3CC[C@H]4NC(=O)C=C[C@]4(C)[C@H]3CC[C@]12C [Finasteride] | -0.206
15 | C#CCN[C@@H]1CCc2ccccc21 [Rasagiline Mesylate] | 0.0894
16 | COCCCC/C(=N\OCCN)c1ccc(C(F)(F)F)cc1 [Fluvoxamine maleate] | -0.239
17 | Nc1cccc2c1C(=O)N(C1CCC(=O)NC1=O)C2=O (stereo not drawn) [Pomalidomide] | 0.469
18 | COc1cc2/c(=N/c3ccc(Br)cc3F)nc[nH]c2cc1OCC1CCN(C)CC1 [Vandetanib (ZD 6474)] | 0.993
19 | CC(C)N(CCCNC(=O)Nc1ccc(C(C)(C)C)cc1)C[C@H]1O[C@@H](n2cc(Br)c3c(N)ncnc32)[C@H](O)[C@@H]1O | -0.407

Row | Structure (SMILES) | presynaptic density (Z-score)
20 | COc1ccc(COc2ccc(Cc3cnc(N)nc3N)cc2OC)cc1 | -0.788
21 | Cc1cccc(-c2nn3c(c2-c2ccnc4ccc(C(N)=O)cc24)CCC3)n1 | 0.336
22 | CC(C(O)c1ccc(O)cc1)N1CCC(Cc2ccccc2)CC1 (stereo not drawn) [Ifenprodil Tartrate_Selleck] | -0.233
23 | NC(=O)Nc1sc(-c2ccc(F)cc2)cc1C(N)=O | -1.69
24 | O=C(NCCN1CCOCC1)c1ccc(Cl)cc1 | 0.253
25 | O=C(C[S+]([O-])Cc1ccco1)NC/C=C\COc1cc(CN2CCCCC2)ccn1 (stereo not drawn) [Lafutidine] | -0.624
26 | O=C(Cc1ccc(-c2ccc(OCCN3CCOCC3)cc2)cn1)NCc1ccccc1 | -5.26
27 | CCOC(=O)C1=C(N)Oc2ccc(Br)cc2C1C(C#N)C(=O)OCC (stereo not drawn) | 0.81
28 | COc1cc(OC2CCN(C)CC2)ccc1Nc1ncc2c(n1)n(C1CCCC1)c(=O)n2C | -0.583
29 | CC(C)OC(=O)OCOP(=O)(CO[C@H](C)Cn1cnc2c(N)ncnc21)OCOC(=O)OC(C)C [Tenofovir Disoproxil Fumarate] | 0.611
30 | COc1ccc2cc([C@H](C)C(=O)O)ccc2c1 [Naproxen] | -1.04
31 | CCCCOc1ccc(C(=O)Nc2ccc(F)cc2F)cc1 | 0.219
32 | NS(=O)(=O)c1ccc(NC(=O)Nc2ccc(F)cc2)cc1 | 0.585
33 | CO[C@H]1C[C@@H]2CC[C@@H](C)[C@@](O)(O2)C(=O)C(=O)N2CCCC[C@H]2C(=O)O[C@H]([C@H](C)C[C@@H]2CC[C@@H](OCCO)[C@H](OC)C2)CC(=O)[C@H](C)/C=C(\C)[C@@H](O)[C@@H](OC)C(=O)[C@H](C)C[C@H](C)/C=C/C=C/C=C/1C [Everolimus (RAD001)] | -1.63
34 | C[C@]1(O)C[C@@H](c2nc(-c3ccc4ccc(-c5ccccc5)nc4c3)c3c(N)nccn32)C1 [OSI-906 (Linsitinib)] | 0.349
35 | CN(C)C(=O)[C@H](O)[C@H](Cc1ccccc1)NC(=O)c1cc2cc(Cl)ccc2[nH]1 | -0.264
36 | COc1ccc([C@]2(C#N)CC[C@@H](C(=O)O)CC2)cc1OC1CCCC1 [Cilomilast] | -0.137
37 | COc1cc(F)c(C(C)C)cc1-c1ccc(C(F)(F)F)cc1CN1C(=O)O[C@H](c2cc(C(F)(F)F)cc(C(F)(F)F)c2)[C@@H]1C [Anacetrapib (MK-0859)] | -0.588
38 | Cc1ccc(NC(=O)c2ccc(CN3CCN(C)CC3)cc2)cc1Nc1nccc(-c2cccnc2)n1 [Gleevec (Imatinib)] | -0.283
